Bioassay records from PubChem BioAssay.
NOD2-RIPK2 inh: inhibitors of human NOD2-RIPK2 interaction; O43353; CHO BLA complementation NOD2-RIPK2, CCF4 ratio; inhibition, % at 4.98 µM; hit rate 0.38% among 360,000; AID 624267; in the data active = inhibition above about 21%
HTR2A ag: agonists of mouse serotonin 5-HT2A receptor (HTR2A); CHO-K1 mHTR2A beta-arrestin complementation, luminescence; percent of 30 µM serotonin response; hit rate 0.66% among 360,000; P35363; activation, % at 7.6 µM;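 active = activation above a run cutoff, the mean activation of all tested compounds plus 3 SD, cut at about 14% in these data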
Rtt109 HAT inh: C. albicans Rtt109 histone acetyltransferase inhibition; hit rate 0.16% among 330,000; inhibition, % at 34.9 µM; purified Rtt109/Vps75, ThioGlo CoA-SH fluorescence, 4 h; Q5AAJ8;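 active = inhibition of at least 50% in every replicate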
TLR4-MyD88 BLA: TLR4-MyD88 interaction inhibition in cells. hit rate 0.18% among 200,000. inhibition, % at 8.4 µM. HeLa CL3-4 TLR4/MyD88 BLA complementation, FRET ratio; in the data active = inhibition above about 25%
LANA-H2B inh: blocks KSHV LANA binding to histone H2A/H2B. AID 2629. cell-free LANA-H2A/H2B peptide, fluorescence polarization. inhibition, % (test concentration not listed). hit rate 0.6% among 320,000. Q9QR71; in the data active = inhibition mostly above about 10%, no sharp cut-off; inactive = mostly below about 6.7%
TLR9-MyD88 inh: blocks human TLR9 binding to MyD88. CHO BLA complementation TLR9-MyD88, CCF4 FRET ratio. inhibition, % at 4.98 µM. hit rate 0.21% among 340,000. AID 504734;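 active = inhibition above the mean over all tested compounds plus 3 SD, cut at about 21% in these data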
NOD2-RIPK2 conf: confirmation of human NOD2-RIPK2 interaction inhibitors | shares compounds with NOD2-RIPK2 inh | CHO cells, NOD2-RIPK2 BLA complementation, CCF4 FRET | inhibition, % at 4.98 µM | hit rate 70% among 1,200 | AID 624370;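 active = mean inhibition across replicates above a set limit taken from the earlier primary screen, cut at about 21% in these data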
NOD2 BLA counter: hits BLA reporter in NOD2-RIPK2 inhibitor counterscreen; shares compounds with NOD2-RIPK2 inh; CHO BLA reporter, CCF4 FRET ratio; inhibition, % at 4.98 µM; hit rate 57% among 1,200;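 active = mean inhibition above the low-control mean inhibition plus three low-control SD, cut at about 11% in these data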
Each line names hits and unclear results; the compound was inactive in the other large screens (follow-up assays come after a bar, where shown). Only some compounds are listed: those with a hit (about 1.8% of all), similar ones and a draw of the others.

CCOC(=O)[C@]12Cc3c(cc(OC)c(OC)c3OC)[C@H]1N(C1CCCCC1)C(=O)c1ccccc12	NOD2-RIPK2 inh 28 (no result: Rtt109 HAT inh, TLR4-MyD88 BLA, LANA-H2B inh, TLR9-MyD88 inh) | NOD2-RIPK2 conf 71 | NOD2 BLA counter inactive
CC1CCOC(=O)C=CC=CC(=O)OC2CC3OC4C5OC5(C)C(O)CC4(COC(=O)C1O)C2(C)C31CO1 (stereo not given)	NOD2-RIPK2 inh 28 (no result: TLR4-MyD88 BLA, LANA-H2B inh) | NOD2-RIPK2 conf 21 | NOD2 BLA counter inactive
CO[C@H]1C=C2CCN(C)[C@H]2C2c3cc4c(cc3C(=O)O[C@@H]21)OCO4 (stereo not given in full)	none (no result: TLR4-MyD88 BLA)
CC(=O)OC1CC[C@@]2(C)C(=CC(=O)C3C4CCC(OC(C)=O)[C@@]4(C)CCC32)C1 (stereo not given in full)	none (no result: TLR4-MyD88 BLA)
CC1=CC2OC3CC4OC(=O)C=CC=CC(C(C)O)OCC(O)C5(C)OC5C(=O)OCC2(CC1O)C4(C)C31CO1 (stereo not given)	NOD2-RIPK2 inh 29 (no result: TLR4-MyD88 BLA, LANA-H2B inh) | NOD2-RIPK2 conf inactive | NOD2 BLA counter inactive
CCOC(=O)[C@]12Cc3ccc(C)cc3[C@H]1N(C1CCCCC1)C(=O)c1ccccc12	NOD2-RIPK2 inh 52 (no result: Rtt109 HAT inh, TLR4-MyD88 BLA, LANA-H2B inh, TLR9-MyD88 inh) | NOD2-RIPK2 conf 54 | NOD2 BLA counter inactive
CC1=CC2OC3CC4OC(=O)C=CC=CC(=O)OCCC(C)C(O)C(=O)OCC2(CC1)C4(C)C31CO1 (stereo not given)	NOD2-RIPK2 inh 23 (no result: TLR4-MyD88 BLA, LANA-H2B inh) | NOD2-RIPK2 conf inactive | NOD2 BLA counter inactive
CC1CCC2C(C)C(=O)OC3OC4(C)CCC1C32OO4 (stereo not given)	none (no result: TLR4-MyD88 BLA)
CC=CC(C)=CC(C)C(=O)CC(O)CC1CC(=O)NC(=O)C1 (stereo not given)	none (no result: Rtt109 HAT inh, TLR4-MyD88 BLA, LANA-H2B inh)
CCOC(=O)[C@]12Cc3cc(C)ccc3[C@H]1N(C1CCCCC1)C(=O)c1ccccc12	NOD2-RIPK2 inh 56 (no result: Rtt109 HAT inh, TLR4-MyD88 BLA, LANA-H2B inh, TLR9-MyD88 inh) | NOD2-RIPK2 conf 66 | NOD2 BLA counter inactive
CCOC(=O)[C@]12Cc3ccc(C)cc3[C@H]1N(C1CCCCC1)C(=O)c1cc(OC)ccc12	NOD2-RIPK2 inh 58 (no result: Rtt109 HAT inh, TLR4-MyD88 BLA, LANA-H2B inh, TLR9-MyD88 inh) | NOD2-RIPK2 conf 63 | NOD2 BLA counter inactive
NC(Cc1ccccc1)c1nc(-c2ccccc2)no1 (stereo not given)	none (no result: TLR4-MyD88 BLA)
CCOC(=O)[C@]12Cc3cc(N(C)C)ccc3[C@H]1N(Cc1ccccc1)C(=O)c1ccccc12	NOD2-RIPK2 inh 23 (no result: TLR4-MyD88 BLA, LANA-H2B inh) | NOD2-RIPK2 conf inactive | NOD2 BLA counter inactive
CCOC(=O)[C@]12Cc3cc(Cl)ccc3[C@H]1N(Cc1ccccc1)C(=O)c1ccccc12	none (no result: TLR4-MyD88 BLA, LANA-H2B inh)
CC12CCC3C(CCC4CC(=O)C(C(O)C(F)(F)F)CC43C)C1CCC2O (stereo not given)	none (no result: TLR4-MyD88 BLA, LANA-H2B inh)
CCOC(=O)[C@]12Cc3cc(OC)ccc3[C@H]1N(C)C(=O)c1cc(OC)ccc12	none (no result: Rtt109 HAT inh, TLR4-MyD88 BLA, LANA-H2B inh, TLR9-MyD88 inh)
CC1CC(C)(O)CC(C(O)CC2CC(=O)NC(=O)C2)C1=O (stereo not given)	NOD2-RIPK2 inh 21 (no result: TLR4-MyD88 BLA, LANA-H2B inh) | NOD2-RIPK2 conf 25 | NOD2 BLA counter inactive
CC(O)C1C=CC=CC(=O)OC2CC3OC4C5OC5(C)C(O)CC4(COC(=O)C(O)C(C)CCO1)C2(C)C31CO1 (stereo not given)	none (no result: TLR4-MyD88 BLA, LANA-H2B inh)
COc1cc2c(cc1/C=C/[N+](=O)[O-])OCO2	NOD2-RIPK2 inh 40 (no result: LANA-H2B inh) | NOD2-RIPK2 conf 65 | NOD2 BLA counter inactive
COC(=O)C1=C(c2ccc(F)cc2F)C[C@@H]2CC[C@H]1N2C(=O)NCCOc1ccccc1Cl	none (no result: TLR4-MyD88 BLA)
CC1CN1c1cc2c(c3c1ccn3C)C1CCC2C1 (stereo not given)	none (no result: Rtt109 HAT inh, TLR4-MyD88 BLA, LANA-H2B inh, TLR9-MyD88 inh)
CC(=O)O[C@H]1C[C@@H]2OC3C=C(C)CCC3(C)[C@@]1(C)[C@@]21CO1 (stereo not given in full)	NOD2-RIPK2 inh 24 (no result: TLR4-MyD88 BLA, LANA-H2B inh) | NOD2-RIPK2 conf 28 | NOD2 BLA counter inactive
CC(=O)OC1N=C(c2ccccc2Cl)c2cc(Br)ccc2N(C)C1=O (stereo not given)	none (no result: TLR4-MyD88 BLA)
CCOC(=O)[C@]12Cc3cc(Cl)ccc3[C@H]1N(C1CCCCC1)C(=O)c1cc(OC)ccc12	NOD2-RIPK2 inh 70 (no result: Rtt109 HAT inh, TLR4-MyD88 BLA, LANA-H2B inh, TLR9-MyD88 inh) | NOD2-RIPK2 conf 66 | NOD2 BLA counter inactive
COC(=O)C1=C(C(=O)OC)SC2(S1)C(C(=O)OC)=C(C(=O)OC)Sc1c2ssc1=O	NOD2-RIPK2 inh 75 (no result: TLR4-MyD88 BLA, LANA-H2B inh) | NOD2-RIPK2 conf 76 | NOD2 BLA counter inactive
CC(=O)OC1CC2OC3C=C(C)CCC3(C)C1(C)C21CO1 (stereo not given)	NOD2-RIPK2 inh 25 (no result: Rtt109 HAT inh, TLR4-MyD88 BLA, LANA-H2B inh, TLR9-MyD88 inh) | NOD2-RIPK2 conf 27 | NOD2 BLA counter inactive
CCOC(=O)[C@]12Cc3ccccc3[C@H]1N(C(C)C)C(=O)c1ccccc12	none (no result: Rtt109 HAT inh, TLR4-MyD88 BLA, LANA-H2B inh, TLR9-MyD88 inh)
COc1cc(/C=C/[N+](=O)[O-])ccc1OC(=O)c1cccnc1	NOD2-RIPK2 inh 22 (no result: TLR4-MyD88 BLA) | NOD2-RIPK2 conf 86 | NOD2 BLA counter inactive
